This is a sample that favours compounds with a hit; in the whole collection about 22% have one here.
Pf growth 48h = P. falciparum growth inhibition at 48 hours (one generation); P. falciparum luciferase growth in erythrocytes, 48 h; Potency, µM (series often up to 28.7 µM), for the others: at the top dose activity change, negative = inhibition, hits mostly inhibitors; 310,000 tested, 5.9% active; further: potency means the concentration at half of the fitted maximal effect; on the % scale 0 is the no-effect control and ±100 the full control effect
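Compounds are pin-transferred into medium, infected erythrocytes (2% hematocrit, 0.1% parasitemia final) are added, and plates sit one parasite generation at 37 C in 5% CO2. Detection reagent is then added and luminescence measured.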
Pf growth 96h = P. falciparum growth inhibition at 96 hour, primary screen for plastid delayed-death inhibitors. AID 504834. 320,000 tested, 6.9% active. P. falciparum luciferase reporter growth, 96 h. Potency, µM (top dose mostly 28.7 µM), without a hit: at the top dose activity change, negative = inhibition, actives largely listed as inhibitors; further: potency means the concentration at half of the fitted maximal effect; on the % scale 0 is the no-effect control and ±100 the full control effect
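Delayed-death screen, second-generation endpoint: infected erythrocytes, 2% hematocrit, 0.05% parasitemia final; 96 hours at 37 C, 5% CO2; luciferase detection reagent; luminescence decrease equals reduced growth.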
Shiga toxin inh = inhibitors of Shiga toxin in Vero cells; Vero cells, Shiga toxin protein synthesis inhibition reporter; inhibition, % at 38.7 µM; 290,000 tested, 9.2% active; in the data active means inhibition mostly above about 28%, no sharp cut-off; inactive means mostly below about 43%; further: 0% is about no effect
LmPK inhibitor = LmPK (Leishmania mexicana) enzyme inhibition. purified LmPK, Kinase-Glo ATP luminescence, 1 h. Potency, µM (series often up to 57.5 µM), for the others: at the top dose activity change, negative = inhibition, most hits filed as inhibitors. 290,000 tested, 0.37% active; further: potency means the concentration at half of the fitted maximal effect; on the % scale 0 is the no-effect control and ±100 the full control effect
Target sequence (Q27686 whole entry, looked up): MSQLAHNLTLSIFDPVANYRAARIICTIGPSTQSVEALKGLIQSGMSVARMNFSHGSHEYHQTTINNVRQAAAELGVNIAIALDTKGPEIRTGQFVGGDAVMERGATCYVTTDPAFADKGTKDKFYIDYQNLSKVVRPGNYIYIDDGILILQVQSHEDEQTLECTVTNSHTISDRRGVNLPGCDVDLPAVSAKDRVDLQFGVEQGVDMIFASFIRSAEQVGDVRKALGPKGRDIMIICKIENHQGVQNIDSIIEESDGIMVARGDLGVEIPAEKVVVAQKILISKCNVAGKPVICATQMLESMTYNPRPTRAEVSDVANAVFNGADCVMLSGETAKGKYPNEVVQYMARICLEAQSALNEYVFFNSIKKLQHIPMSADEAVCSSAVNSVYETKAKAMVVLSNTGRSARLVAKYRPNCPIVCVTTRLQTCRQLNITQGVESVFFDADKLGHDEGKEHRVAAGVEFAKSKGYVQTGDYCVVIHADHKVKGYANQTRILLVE
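ATP generated from ADP (0.1 mM) and PEP (0.5 mM) by 0.1 nM LmPK over 1 h at room temperature (pH 7.2 imidazole buffer) was detected by coupled luciferase luminescence. Values were normalized to uninhibited and no-enzyme wells.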
Cycloheximide cs = affects cycloheximide protein synthesis inhibition readout, counter-screen; cell reporter, cycloheximide protein synthesis inhibition counterscreen; max response, %; 300,000 tested, 12% active; in the data active means max response mostly above about 13%, no sharp cut-off; inactive means mostly below about 14%; further: read at 38.3 µM for the half of the compounds with a filed dose; 0% is about no effect
Starred values were filed as active, the others as inactive; ? = inconclusive; / = no result given; + = active, no number; [ ] = remark or other dose. Unless noted, the call rests on the fitted dose curve; in most records, active means well fitted inhibition curve with a large enough effect; inconclusive means small, poorly fitted or top-dose-only effect, or another doubt; inactive means no such curve, though single readings can be large or run the other way.

SMILES | Pf growth 48h | Pf growth 96h | Shiga toxin inh | LmPK inhibitor | Cycloheximide cs
Cc1cc2nc(-c3ccc(SCC(=O)N4CCc5ccccc54)nc3)[nH]c2cc1C | ? | ? | 36.1 | -14.7% | 42.6*
CCOC(=O)c1c(C)n(C)c2cc(-c3ccc(F)cc3)c(O)cc12 | 7.38µM* | -21.6% | -17.5 | -3.5% | 1.4
Cc1nc(-c2ccc(S(=O)(=O)Nc3ccc(Br)cc3F)cc2)co1 | 11.2% | -1.8% | -12.2 | 3.3% | -1.8
Cc1ccc(NC(=S)NNC(=O)c2nn(C)c(C)c2Cl)cc1 | 181.0% | 167.0% | 93.4* | -0.2% | 36.2*
COc1ccc2ccccc2c1-c1sc(Nc2ccccc2)n[n+]1-c1ccc(F)cc1 | ? | ? | -6.6 | -2.5% | -2.4
O=C(Nc1ccccc1C(=O)O)c1ccc(NC(=O)C2CC2)cc1 | 28.9% | ? | -18.2 | -4.2% | 1.1
CC(OC(=O)C1CCCCC1)C(=O)Nc1cccc([N+](=O)[O-])c1 (centres undefined) | ? | -10.8% | / | / | /
O=C(CCC1CCCC1)NCc1ccccn1 | ? | -9.0% | 23.6 | 1.5% | 13.1
O=C1O/C(=C/c2ccccc2)c2ccccc21 | 2.0% | 49.0% | + | -7.2% | 65.1*
CCc1ccc(Nc2n[n+](-c3ccccc3)c(-c3c(Cl)cccc3Cl)s2)cc1 | 10.4µM* | ? | -1.3 | 2.9% | 0.2
O=C(NNC(=O)c1ccncc1)c1ccccc1 | 11.3%[0.00184 µM] | ? | -6.3 | 0.9% | -3.5
O=C1NC(=S)SC1=C1CCCC1 | / | 213.2% | -5.2 | 2.1% | -6.5
CC(Sc1nc(-c2ccco2)nc2c1c(=O)n(C)c(=O)n2C)C(=O)O (centres undefined) | 12.4% | 3.2% | -9.4 | 5.7% | -2.7
CCOc1cc2c(cc1OCC)-n1cccc1C(c1ccc(F)c(OC)c1)NC2 (centres undefined) | 10.4µM* | -0.7% | -4.3 | 7.8% | -3.2
CC(C(=O)c1c[nH]c2ccccc12)N1CCN(C(=O)c2ccco2)CC1 (centres undefined) | 1.85µM* | 2.08µM* | -2.9 | -5.9% | -1.9
O=C(OCC(=O)c1c[nH]c2ccccc12)c1ccco1 | 19.5% | 5.22µM* | 88.4* | 1.0% | 68.1*
COc1ccccc1-c1coc2cc(O)cc(O)c2c1=O | 4.1% | / | 61.1* | 0.8% | 29.6*
Cc1ccc(NC(=S)NNC(=O)Nc2ccccc2)cc1 | 119.6% | 61.8% | 108.9* | -4.4% | 54.2*
CN(C)CCN(C(=O)c1ccc(N2C(=O)CCC2=O)cc1)c1nc2cc3c(cc2s1)OCCO3 | 100.0% | 0.0% | 59.9* | 0.0% | 38.5*
C/C=C(/C(=C/C)c1ccc(O)cc1)c1ccc(O)cc1 | -23.0% | ? | -12.9 | 5.1% | -2.2
O=C(Oc1ccccc1)c1ccc(COC(=O)c2cnccn2)cc1 | 2.5% | 11.3% | 30.2 | ? | 22.1*
N#Cc1nc(NCC(F)F)nc(Nc2cc(F)cc(F)c2)n1 | 10.4µM* | ? | / | / | /
COC(=O)C1=C(c2ccc(F)cc2F)C[C@@H]2CC[C@H]1N2C(=O)NCc1ccco1 | ? | -18.9% | / | / | /
O=C1c2cccc3cc([N+](=O)[O-])cc(c23)C(=O)N1CCN1CCCC1 | 9.28µM* | ? | -6.2 | 0.9% | -3.1
COc1ccc(C(=O)NCC(c2ccc(F)cc2)N2CCOCC2)cc1S(=O)(=O)N1CCCC1 (centres undefined) | ? | 10.4µM* | -9.8 | 5.1% | 0.7
SMILES | Pf growth 48h | Pf growth 96h | Shiga toxin inh | LmPK inhibitor | Cycloheximide cs
Cc1ccc(N(CC(=O)NCCc2ccccc2)C(=O)CCC(=O)Nc2cc(C)ccn2)cc1 | -4.2% | 7.2% | 9.1 | -1.5% | -2.8
Cc1cc2occ(CC(=O)N(C)CC(=O)Nc3ccc(F)cc3)c2cc1C | -6.8% | 15.9% | / | / | /
CN(CCc1cn[nH]c1)Cc1nc(C(c2ccccc2)c2ccccc2)no1 | ? | -15.3% | -34.3 | 3.6% | -1.7
O=c1oc2ccccc2c(NC(c2ccccc2)c2ccccc2)c1[N+](=O)[O-] | 10.4µM* | 162.8% | -3.4 | -0.1% | -5.4
Cc1noc(C)c1/C=N/Nc1ccccn1 | 114.6% | -9.9% | 43.0 | 6.4% | 10.7
CCc1c(C2(O)CCCCC2)[nH]c2ccc(C(F)(F)F)cc12 | 29.6% | 109.6% | -7.2 | -0.6% | -1.2
CN(C)CCCN(C(=O)COc1ccccc1)c1nc2cc3c(cc2s1)OCCO3 | 53.8% | ? | 17.7 | -1.7% | 24.1*
